Measured values published in paper PMC7862700, “An all-to-all approach to the identification of sequence-specific readers for epigenetic DNA modifications on cytosine”.

How the values were obtained:
Assay in all cases: DAPPL (digital affinity profiling via proximity ligation, sequencing); 10 mM Tris-HCl pH 7.5, 50 mM NaCl, 1 mM DTT, 4% glycerol, room temperature, 30 min; GST-TFs on glutathione beads, 16-mer random dsDNA library, 0.1% formaldehyde crosslink after washing; high values mean tight binding
Conditions in all cases: protein: recombinant; tags: N-terminal GST; dsDNA, one strand shown
[1] = biological target: T1, FLI1 (Homo sapiens, UniProt Q01543 1-452)
T1 sequence: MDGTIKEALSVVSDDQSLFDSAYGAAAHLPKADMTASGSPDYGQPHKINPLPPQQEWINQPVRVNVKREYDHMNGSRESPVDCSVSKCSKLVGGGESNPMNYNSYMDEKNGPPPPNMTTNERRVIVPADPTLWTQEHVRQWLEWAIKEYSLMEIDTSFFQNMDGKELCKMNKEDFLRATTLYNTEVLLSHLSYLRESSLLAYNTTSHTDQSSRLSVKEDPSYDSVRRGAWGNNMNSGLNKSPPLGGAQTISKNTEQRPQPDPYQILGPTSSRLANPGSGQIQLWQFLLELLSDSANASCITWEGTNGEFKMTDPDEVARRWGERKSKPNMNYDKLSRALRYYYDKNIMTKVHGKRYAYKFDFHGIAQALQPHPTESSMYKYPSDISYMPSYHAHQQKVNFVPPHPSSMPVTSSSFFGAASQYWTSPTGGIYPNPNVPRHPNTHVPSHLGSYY
Outline: (§1)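 A tag-only sample was pooled with DNA-barcoded human transcription factors that had been expressed in yeast as GST fusions and captured on glutathione beads. The pools were incubated for 30 min at room temperature with 200 nmole of a random double-stranded 16-mer DNA library in Tris/NaCl/DTT/glycerol buffer, then washed, crosslinked with 0.1% formaldehyde, proximity-ligated (BsaI/T4 ligase, 1 h, 37 °C), PCR-amplified and sequenced on an Illumina NextSeq500. Binding signal is each hexamer's read frequency for a factor divided by its frequency for the tag-only sample.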

[2] = biological target: T2, ELK1 (Homo sapiens, UniProt P19419 1-428)
T2 sequence: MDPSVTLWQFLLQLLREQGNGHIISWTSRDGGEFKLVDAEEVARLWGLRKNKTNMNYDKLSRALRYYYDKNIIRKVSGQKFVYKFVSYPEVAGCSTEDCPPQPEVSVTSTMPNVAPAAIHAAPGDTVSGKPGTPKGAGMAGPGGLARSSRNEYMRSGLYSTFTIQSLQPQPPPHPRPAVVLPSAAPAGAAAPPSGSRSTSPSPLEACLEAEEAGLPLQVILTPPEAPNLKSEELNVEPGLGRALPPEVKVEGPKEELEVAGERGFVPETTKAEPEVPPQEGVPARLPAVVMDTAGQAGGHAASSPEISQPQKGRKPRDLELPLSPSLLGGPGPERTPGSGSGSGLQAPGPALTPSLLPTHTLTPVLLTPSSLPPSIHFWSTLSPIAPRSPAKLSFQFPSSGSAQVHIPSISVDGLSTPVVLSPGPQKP
Outline: as §1

[3] = biological target: T3, GABPA (Homo sapiens, UniProt Q06546 1-454)
T3 sequence: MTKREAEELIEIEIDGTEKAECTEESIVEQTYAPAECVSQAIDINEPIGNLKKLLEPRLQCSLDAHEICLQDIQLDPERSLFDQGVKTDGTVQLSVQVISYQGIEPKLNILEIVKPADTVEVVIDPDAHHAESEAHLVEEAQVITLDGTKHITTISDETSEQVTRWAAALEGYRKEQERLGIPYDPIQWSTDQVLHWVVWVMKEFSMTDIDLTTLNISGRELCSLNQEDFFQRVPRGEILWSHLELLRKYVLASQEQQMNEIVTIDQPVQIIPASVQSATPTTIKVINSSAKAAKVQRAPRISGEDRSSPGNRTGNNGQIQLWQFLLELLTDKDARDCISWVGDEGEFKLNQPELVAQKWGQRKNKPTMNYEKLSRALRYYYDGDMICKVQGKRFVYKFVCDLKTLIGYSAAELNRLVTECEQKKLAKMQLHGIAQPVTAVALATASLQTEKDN
Outline: as §1

[4] = biological target: T4, ERG (Homo sapiens, UniProt P11308 1-479)
T4 sequence: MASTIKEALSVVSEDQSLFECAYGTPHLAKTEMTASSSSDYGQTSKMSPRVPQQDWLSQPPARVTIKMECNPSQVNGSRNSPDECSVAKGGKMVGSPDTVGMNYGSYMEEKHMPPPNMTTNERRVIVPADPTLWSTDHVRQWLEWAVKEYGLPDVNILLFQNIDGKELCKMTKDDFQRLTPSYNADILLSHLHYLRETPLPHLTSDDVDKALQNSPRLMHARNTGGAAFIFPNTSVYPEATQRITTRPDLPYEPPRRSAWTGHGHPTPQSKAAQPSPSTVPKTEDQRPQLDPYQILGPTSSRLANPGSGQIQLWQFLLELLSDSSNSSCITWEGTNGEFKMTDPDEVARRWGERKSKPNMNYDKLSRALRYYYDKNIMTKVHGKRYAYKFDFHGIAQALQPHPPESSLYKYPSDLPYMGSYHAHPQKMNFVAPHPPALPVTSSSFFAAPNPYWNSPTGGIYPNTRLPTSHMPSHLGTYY
Outline: as §1

[5] = biological target: ELF1 (Homo sapiens, UniProt P32519 1-619)
Sequence of ELF1 (P32519 whole entry): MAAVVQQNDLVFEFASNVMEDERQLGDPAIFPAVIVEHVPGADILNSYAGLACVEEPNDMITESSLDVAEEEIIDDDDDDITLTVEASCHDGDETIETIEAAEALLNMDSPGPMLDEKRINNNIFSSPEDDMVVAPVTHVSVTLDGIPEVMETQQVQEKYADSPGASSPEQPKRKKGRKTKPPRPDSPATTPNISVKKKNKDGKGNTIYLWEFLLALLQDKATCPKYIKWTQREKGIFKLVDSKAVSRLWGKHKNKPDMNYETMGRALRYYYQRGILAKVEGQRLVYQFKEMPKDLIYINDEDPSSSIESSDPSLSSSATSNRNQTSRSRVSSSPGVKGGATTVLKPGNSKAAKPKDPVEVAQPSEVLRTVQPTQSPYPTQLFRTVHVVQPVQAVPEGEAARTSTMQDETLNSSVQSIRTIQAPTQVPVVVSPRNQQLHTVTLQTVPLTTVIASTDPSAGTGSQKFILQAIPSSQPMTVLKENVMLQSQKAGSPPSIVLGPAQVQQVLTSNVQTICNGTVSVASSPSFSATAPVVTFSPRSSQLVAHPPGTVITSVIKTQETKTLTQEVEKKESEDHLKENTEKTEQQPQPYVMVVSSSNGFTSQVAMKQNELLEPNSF
Outline: as §1

[6] = biological target: T5, EHF (Homo sapiens, UniProt Q9NZC4 1-300)
T5 sequence: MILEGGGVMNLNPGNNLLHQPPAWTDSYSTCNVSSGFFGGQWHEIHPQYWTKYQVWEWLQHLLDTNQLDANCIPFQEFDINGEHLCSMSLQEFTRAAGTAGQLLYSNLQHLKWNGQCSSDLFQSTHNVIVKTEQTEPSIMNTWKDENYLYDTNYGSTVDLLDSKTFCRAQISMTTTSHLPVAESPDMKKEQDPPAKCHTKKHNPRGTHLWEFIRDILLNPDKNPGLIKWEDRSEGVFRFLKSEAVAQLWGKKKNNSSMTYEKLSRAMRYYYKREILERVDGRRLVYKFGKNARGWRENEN
Outline: as §1

[7] = biological target: SPI1 (Homo sapiens, UniProt P17947 1-270)
Outline: as §1

[8] = biological target: SPIB (Homo sapiens, UniProt Q01892 1-262)
Sequence of SPIB (Q01892 whole entry): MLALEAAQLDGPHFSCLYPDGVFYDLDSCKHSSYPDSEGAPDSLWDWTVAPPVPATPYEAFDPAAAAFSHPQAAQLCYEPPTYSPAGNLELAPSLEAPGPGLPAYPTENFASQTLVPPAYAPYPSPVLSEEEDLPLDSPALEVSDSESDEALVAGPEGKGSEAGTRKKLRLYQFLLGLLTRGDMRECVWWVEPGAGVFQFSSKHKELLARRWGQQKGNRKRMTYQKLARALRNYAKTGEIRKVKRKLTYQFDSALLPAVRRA
Outline: as §1

[9] = biological target: T6, ELK3 (Homo sapiens, UniProt P41970 1-407)
T6 sequence: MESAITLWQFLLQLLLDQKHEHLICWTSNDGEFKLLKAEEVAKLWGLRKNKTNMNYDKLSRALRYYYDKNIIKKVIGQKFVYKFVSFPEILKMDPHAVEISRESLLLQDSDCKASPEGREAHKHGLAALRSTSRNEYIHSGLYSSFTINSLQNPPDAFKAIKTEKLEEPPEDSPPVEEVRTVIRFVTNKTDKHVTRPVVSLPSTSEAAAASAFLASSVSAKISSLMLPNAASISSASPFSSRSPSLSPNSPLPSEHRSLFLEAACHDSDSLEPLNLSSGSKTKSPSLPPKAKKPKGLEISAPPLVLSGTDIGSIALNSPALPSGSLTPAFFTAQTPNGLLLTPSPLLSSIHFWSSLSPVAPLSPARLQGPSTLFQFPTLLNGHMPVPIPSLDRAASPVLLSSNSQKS
Outline: as §1

CTTCTG
binding signal [1]: 1.48 fold enrichment (6-mer frequency, TF over GST control)
binding signal [2]: 1.34 fold enrichment (6-mer frequency, TF over GST control)
binding signal [3]: 1.26 fold enrichment (6-mer frequency, TF over GST control)
binding signal [4]: 1.3 fold enrichment (6-mer frequency, TF over GST control)
binding signal [5]: 1.34 fold enrichment (6-mer frequency, TF over GST control)
binding signal [6]: 1.27 fold enrichment (6-mer frequency, TF over GST control)
binding signal [7]: 1.36 fold enrichment (6-mer frequency, TF over GST control)
binding signal [8]: 1.32 fold enrichment (6-mer frequency, TF over GST control)
binding signal [9]: 1.4 fold enrichment (6-mer frequency, TF over GST control)
